The source made the active and inactive calls. Entries that show only a call come without a potency. Calls come from the whole dose curve; as a rule, active = well fitted inhibition curve with a large enough effect; inconclusive = small, poorly fitted or top-dose-only effect; inactive = no such curve, though single readings can be large or run the other way.
Experiment: qHTS assay for measurement of the activity of small molecule inhibitors on Zika virus induced Caspase-3 activity in human astrocytoma cells (AID 1224859)
Details: SNB-19 ZIKV-induced caspase-3/7, luminescence, 6 h; series mostly up to 45.7 µM
From the text: National Center for Advancing Translational Sciences [NCATS]
Johns Hopkins University School of Medicine
Increase in the Caspase-3 activity indicates an activation of apoptosis cell death pathway caused by Zika virus infection in certain types of neuronal cells including human neural progenitor cells (hNPCs), astrocytes, and astrocytoma cell line (SNB-19). This cell-based caspase-3 activity assay measures the increased caspase-3 activity in the astrocytoma cell line (SNB-19) after a 6-hour Zika virus infection with a luminescence readout. A decrease in the luminescence signal in this assay by small molecule treatment indicates an inhibitory effect of that small molecule on the Zika virus induced caspase-3 activity that may correlate with its effect on reduction of Zika virus caused cell death.
The medium for SNB-19 cells is composed of RPMI 1640 (ATCC, Cat.# 30-2001), 10% fetal bovine serum (FBS) (GE healthcare Life Sciences, Cat.# SH30071.03), and 1% Pen/Strep (Gibco, Cat.# 15140-122). A Caspase-Glo 3/7 assay kit (catalog number G8092; Promega, Madison, WI) was used to detect caspase-3 activity induced by Zika virus infection in human cells. The reagent mixture was reconstituted as described in the protocol from the manufacturer. Polystyrene tissue culture treated and PDL coated white plates were obtained from Greiner Bio-One (Monroe, NC). Cells were seeded in 384- or 1536-well assay plates and cultured at 37 C with 5% CO2 for 16 to 20 hours. The typical cell seeding density in the 1536-well plate assay is 250 cells/well in 3ul medium for SNB-19 cells in tissue culture treated plates. Compounds were added to cells and incubated for one hour before addition of ZIKV solution to cells (2 FFU/cell). After incubation at 37 C with 5% CO2 for 6 hours, the reagent mixture of Caspase-Glo 3/7 assay kit was added to each well, followed by incubation at room temperature for 30 minutes. The luminescence intensity of the assay plates was measured using a ViewLux plate reader (PerkinElmer). Data were normalized by using the cell-containing wells without ZIKV as a negative control (0% induction of caspase 3/7 activity) and wells containing ZIKV infected cells (Caspase-3 activity induced) as a positive control (100% induction of caspase 3 activity). The percentage inhibitions of the increased Caspase-3 activity by small molecule inhibitors were then calculated.
In the case of `Nc1ncnc2nc(-c3ccc(N4CCOCC4)nc3)cc(-c3cccc(Br)c3)c12`, the Potency was “inactive”.
With `CC(C)(N)C(=O)N[C@H](COCc1ccccc1)C(=O)N1CCC2(CC1)CN(S(C)(=O)=O)c1ccccc12` the Potency was “inactive”.
With `CCOc1ccn(-c2ccc(F)cc2)c(=O)c1C(=O)Nc1ccc(Oc2ccnc(N)c2Cl)c(F)c1` the Potency was “inactive”.
In the case of `Clc1ccc(Nc2nnc(Cc3ccncc3)c3ccccc23)cc1`, the Potency was “inactive”.
With `Nc1ccc(S(=O)(=O)Nc2ccnn2-c2ccccc2)cc1` the Potency was “inactive”.
For `N=c1nc(N2CCCCC2)cc(N)n1O`, the Potency was “inactive”.
In the case of `COc1cc(F)c(F)c(Nc2ccc(I)cc2F)c1NS(=O)(=O)C1(C[C@H](O)CO)CC1`, the Potency was “inactive”.
For `O=S(=O)(N=Cc1c(O)ccc2ccccc12)c1cccs1`, the Potency was “inactive”.
For `NC(=O)c1cnccn1`, the Potency was “inactive”.
For `Cn1cnc2c(F)c(Nc3ccc(Br)cc3Cl)c(C(=O)NOCCO)cc21`, the Potency was “inactive”.
For `NS(=O)(=O)c1cc2c(cc1Cl)NC=NS2(=O)=O`, the Potency was “inactive”.
For `CCC(=O)N[C@H]1CC[C@H](C(=O)N(C)c2ccc(-c3nc4ccccc4o3)cc2)C1`, the Potency was “inactive”.
For `Cc1cc(Nc2nc(N[C@@H](C)c3ncc(F)cn3)ncc2Cl)n[nH]1`, the Potency was “inactive”.
With `OC[C@H](Cc1ccccc1)Nc1nc(Oc2ccc3c(c2)CCC3)nc2c1ncn2Cc1ccc(-c2ccccc2)cc1` the Potency was “inactive”.
In the case of `Cc1cnc(Nc2ccc(OCCN3CCCC3)cc2)nc1Nc1cccc(S(=O)(=O)NC(C)(C)C)c1`, the Potency was “inactive”.
For `NNCCc1ccccc1`, the Potency was “inactive”.
With `COc1nc(-c2ccc3c(c2)OCO3)n(-c2ccc(NC(=O)CSc3ccccc3)cc2)n1` the Potency was “inactive”.
With `NCCc1ccc(O)c(O)c1` the Potency was “inactive”.
With `C[C@H](NC(=O)Cc1cc(F)cc(F)c1)C(=O)N[C@@H]1C(=O)N(C)c2ccccc2-c2ccccc21` the Potency was “inactive”.
For `OCCC#Cc1nc(-c2ccc(F)cc2)c(-c2ccncc2)n1CCCc1ccccc1`, the Potency was “inactive”.
For `OC(CCN1CCCCC1)(c1ccccc1)C1CC2C=CC1C2` (stereo not given), the Potency was “inactive”.
For `COc1cccc2cc(-c3nc(C4CCC(C(=O)O)CC4)n4ncnc(N)c34)[nH]c12` (stereo not given), the Potency was “inactive”.
With `O=C(Nc1ccc(F)c(C(F)(F)F)c1)Nc1nnc(-c2ccncc2)s1` the Potency was “inactive”.
In the case of `c1ccc(-c2nn3c(c2-c2ccnc4cc(OCCN5CCOCC5)ccc24)CCC3)nc1`, the Potency was “inactive”.
With `CC(C)C[C@H](NC(=O)[C@@H](O)[C@H](N)Cc1ccccc1)C(=O)O` the Potency was “inactive”.
In the case of `NC[C@H](O)c1ccc(O)c(O)c1`, the Potency was “inactive”.
With `CCn1c(-c2nonc2N)nc2cnc(Oc3cccc(NC(=O)c4ccc(OCCN5CCOCC5)cc4)c3)cc21` the Potency was “inactive”.
In the case of `O=C1CCC(N2C(=O)c3ccccc3C2=O)C(=O)N1` (stereo not given), the Potency was “inactive”.
With `NCCCC(N)(C(=O)O)C(F)F` (stereo not given) the Potency was “inactive”.
For `COc1ccc(C2=N[C@H](c3ccc(Cl)cc3)[C@H](c3ccc(Cl)cc3)N2C(=O)N2CCNC(=O)C2)c(OC(C)C)c1`, the Potency was “inactive”.
With `COc1ccc([C@@H]2CC(=O)c3c(O)cc(O[C@@H]4O[C@H](CO[C@@H]5O[C@@H](C)[C@H](O)[C@@H](O)[C@@H]5O)[C@@H](O)[C@H](O)[C@@H]4O)cc3O2)cc1O` the Potency was “inactive”.
With `Oc1cccc(-c2nc(N3CCOCC3)c3oc4ncccc4c3n2)c1` the Potency was “inactive”.
With `Cc1cc(-c2ccc(CC(=O)Nc3ccc(-c4cccnc4)cc3)cc2)ccn1` the Potency was “inactive”.
For `Cn1c(=O)c(F)c(Nc2ccc(I)cc2F)c2c(=O)n(C[C@@H](O)CO)cnc21`, the Potency was “inactive”.
In the case of `COc1ccccc1-c1cccc(-c2c(O)c3cc(C#N)c(Cl)cc3[nH]c2=O)c1`, the Potency was “inactive”.
In the case of `CC(C)(C)OC(=O)CN(Cc1ccc(Cl)cc1)Cc1ccc([N+](=O)[O-])s1`, the Potency was “inactive”.
In the case of `OC(CN1CCC(Cc2ccc(F)cc2)CC1)c1ccc(Cl)cc1` (stereo not given), the Potency was “inactive”.
For `C[C@]1(c2nc3c(C(N)=O)cccc3[nH]2)CCCN1`, the Potency was “inactive”.
For `Cc1cccc(-c2[nH]c(C(C)(C)C)nc2-c2ccc3nccnc3c2)n1`, the Potency was “inactive”.
With `COc1ccc(-c2ccc3c(N4CCOC[C@H]4C)nc(N4CCOC[C@H]4C)nc3n2)cc1CO` the Potency was “inactive”.
